Results taken from PubChem BioAssay AID1030 (National Center for Advancing Translational Sciences (NCATS), 2008).
Values joined by “and” are separate entries in the source; they are usually repeats but may differ in a detail not shown here. Equal entries are not always repeated. The campaign covered roughly 220,000 compounds. About 16,000 (7.3%) were called active. Roughly 25% stayed inconclusive and do not appear here. Calls follow the shape of the dose curve; as a rule, active = well fitted inhibition curve with a large enough effect (not every such curve was filed as active); inconclusive = small, poorly fitted or top-dose-only effect, or another doubt; inactive = no such curve, though single readings can be large or run the other way. The entries come from a sample that favours actives as a whole.

Target: Aldehyde dehydrogenase 1A1 (Homo sapiens) (UniProt P00352)
Assay: qHTS Assay for Inhibitors of Aldehyde Dehydrogenase 1 (ALDH1A1);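 as to activity, negative = inhibition: plate controls were no enzyme wells and a reference inhibitor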
Settings: Purified ALDH1A1, NADH fluorescence, propionaldehyde substrate; series mostly up to 75.3 µM; activity, negative = inhibition: at the top concentration
Potency is read from the fitted curve at half-maximal effect.

Aldehyde dehydrogenase 1A1 (Homo sapiens), sequence (P00352 whole entry, looked up): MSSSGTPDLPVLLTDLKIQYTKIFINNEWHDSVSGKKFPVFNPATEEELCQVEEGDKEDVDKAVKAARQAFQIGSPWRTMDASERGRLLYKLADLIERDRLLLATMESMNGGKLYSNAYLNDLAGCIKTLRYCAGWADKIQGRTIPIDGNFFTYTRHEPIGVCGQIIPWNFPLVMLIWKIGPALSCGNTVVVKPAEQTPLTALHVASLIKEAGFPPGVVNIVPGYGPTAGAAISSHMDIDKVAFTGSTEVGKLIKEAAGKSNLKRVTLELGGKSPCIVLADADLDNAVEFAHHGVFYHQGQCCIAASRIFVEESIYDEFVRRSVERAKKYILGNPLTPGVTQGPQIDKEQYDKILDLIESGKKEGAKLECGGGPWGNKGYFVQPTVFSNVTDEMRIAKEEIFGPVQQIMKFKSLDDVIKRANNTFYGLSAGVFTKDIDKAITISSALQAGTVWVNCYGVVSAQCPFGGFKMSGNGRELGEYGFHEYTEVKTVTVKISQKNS

activity, negative = inhibition, inactive:
Cc1ccsc1/C=N/n1c(=S)[nH]nc(C)c1=O -0.343%
O=C(O)CC(SCC(=O)Nc1ccc(Br)cc1)C(=O)O (stereo unspecified) -4.63%
O=C(CCNC(=O)c1ccc([N+](=O)[O-])cc1)Nc1ccccc1N1CCOCC1 0.402%
COCCn1c(=S)[nH]c2cc(C(=O)NCCc3ccc(OC)c(OC)c3)ccc2c1=O -4.54%
CCCC[C@@H]1C[C@H]1C(NC(=O)c1ccc(-c2ccccc2)cc1)c1ccc(-c2ccccc2)cc1 (stereo partly specified) 6.85%
S=C(NCCc1ccccc1)N1CCCCC1 -4.74%
COc1ccc(C(=O)CSc2nnc(-c3ccco3)o2)cc1 -14.6%
C/C(=N\Nc1nc(N2CCOCC2)nc(N2CCOCC2)n1)c1ccc([N+](=O)[O-])cc1 -6.49%
COc1ccc(N2C(=O)C(CC(=O)Nc3ccc(F)cc3)N(CCc3cccs3)C2=O)cc1 (stereo unspecified) -2.98%
Cc1cc2c(c(=O)n1Cc1ccco1)C(c1ccccc1)C(C#N)=C(N)O2 (stereo unspecified) 5.32%
CCOC(=O)COc1ccc([N+](=O)[O-])cc1 -7.41%
Nc1ccc(Cl)c(S(=O)(=O)Nc2ccccc2Cl)c1 12.1%
Cc1cc(C)cc(NC(=O)COC(=O)c2cc(C)oc2C)c1 4.92%
O=C(COC(=O)CC1CC2CCC1C2)NC(=O)NC1CCCC1 (stereo unspecified) -3.73%
O=C(Nc1cccc(NC(=O)N2CCN(c3ccccc3)CC2)c1)N1CCN(c2ccccc2)CC1 -6.69%
CNC(=O)NC(=O)CSc1nnc(-c2ccc(F)cc2)n1CC1CCCO1 (stereo unspecified) -7.93%
COc1ccc2occ(C(=O)c3ccc(N=C(C)N(C)C)cc3)c2c1 12%
Cc1ccsc1C1C(C#N)=C(N)OC2=C1C(=O)CC(C)C2 (stereo unspecified) 1.99%
CN(C)CC(C)(C)CNC(=O)c1cc(Br)cc(Br)c1O -13.5%
CCOC(=O)c1c(N)nn(C(=O)c2ccccc2)c1-c1ccccc1 6.37%
Cc1cc(C(C)(C)C)cc(C)c1N 1.92%
CS(=O)(=O)N(CC(=O)NCc1ccco1)c1ccc2c(c1)OCO2 -0.792%
Cc1ccccc1CSc1nnc(-c2ccccc2)c(=O)[nH]1 1.62%
COc1ccc(S(=O)(=O)N(C)CC(=O)N2CCCC2)cc1Cl -3.37%
CCN(CC)N=Nc1cccc(NC(C)=O)c1 0.592%
CCCn1c(=O)c2ccccc2n2c(SCC(=O)/C(C#N)=C(\C)N)nnc12 1.09%
CCn1c(SCC(=O)c2ccc3ccccc3c2)nnc1-c1cccs1 -10.3%
COc1ccc(N=Nc2ccc(O)c(P(=O)(c3ccccc3)c3ccccc3)c2)cc1 6.87%
CN1C(=O)CC(N2CCN(c3ccccn3)CC2)C1=O (stereo unspecified) -14.7%
CCOC(=O)c1cc(-c2ccc(F)cc2)n(CC(=O)NCc2ccccn2)c1C 5.04%
O=C(NC1CC1)c1cccc(Br)c1 2.69%
C=CCO/N=C/C1=C(O)C(C(=O)OC)C(C)(C)CC1=O (stereo unspecified) 1.49%
CCOC(=O)N1CCN(C(=S)Nc2ccc(C)cc2C)CC1 -5.34%
CCc1nc(C)cn1S(=O)(=O)c1cc(OC)c(C)cc1C 3.56%
Fc1ccc(CNCc2ccc(Br)cc2)cc1 5.3%
CCOC(=O)C1=C(C)Nc2nc3ccccc3n2C1c1cccs1 (stereo unspecified) 2.54%
COc1ccc2nc(Nc3nc(-c4ccncc4)cs3)sc2c1 2.5%
Cc1ccc(NS(=O)(=O)c2cccs2)cc1S(=O)(=O)N1CCCCCC1 -8.54%
Fc1ccccc1N=C1Nc2cccc3cccc1c23 2%
O=C(Nc1ccc([N+](=O)[O-])cc1)C1(c2ccccc2)CCOCC1 4.59%
O=C(N/N=C/c1ccc2c(c1)OCO2)C(=O)N1CCCC1 14.1%
COCCNC(=S)N1CCC(NC(=O)C23CC4CC(CC(C4)C2)C3)CC1 3.85%
COc1cc(CNC2CCCCC2)c(Br)cc1OC1CCCC1 -3.19%
O=C(O)/C=C/c1ccc(OCCCF)cc1 -4.97%
COC(=O)c1c(C)oc2ccc(N(C(=O)Oc3ccccc3)S(=O)(=O)c3ccccc3)cc12 -1.58%
Cc1cc(C)n(Cc2cnc(N3CCOCC3)s2)n1 1.49%

Potency, active:
Oc1cc2c(cc1O)CN(C(=S)NCCc1ccc(Cl)cc1)CCC2 15.8 µM and 20 µM
CCOc1ccc2c(c1)cc(CN(C(=O)CC)C1CCCCC1)c1nnnn12 31.6 µM
CCOC(=O)N1CCN(Cc2nc3c(c(=O)n(C)c(=O)n3C)n2Cc2ccccc2)CC1 0.126 µM
Oc1ccc(N2CCN(C(=S)NCc3ccccc3)CC2)cc1 20 µM
CCN(CC)CCN(C(=O)c1ccc(N2C(=O)CCC2=O)cc1)c1nc2cc3c(cc2s1)OCO3 20 µM
COc1ccc(-c2ccc(CCC(=O)O)n2NC(=O)c2ccc(C(C)(C)C)cc2)cc1 2.24 µM
COc1ccc(-c2nc3c(c4c2C[C@H](c2ccccc2)OC4)CN(C(=O)c2ccco2)CC3)c(C)c1 1.78 µM
CCOc1cccc(/C=N/N2C(=O)CSC2=S)c1O 7.08 µM
N#CCC(=O)NC(=O)NCC1CC1 3.98 µM and 1.26 µM
COC(=O)c1ccc(NCC(=O)c2ccccc2)cc1 11.2 µM
